The campaign covered roughly 220,000 compounds. About 530 (0.24%) were called active. The sample as a whole holds a higher share of actives than the screen did. Results with a measured potency or affinity are listed apart. Unmarked numbers belong to inactive results. Cut-off read from the data, not from the text of the source: active = inhibition above about 13%; inconclusive = no clear call, values can overlap the other calls; inactive = below that.
Target: Bifunctional protein GlmU (Mycobacterium tuberculosis (strain ATCC 25618 / H37Rv)) (UniProt P9WMN3)
Experiment: inhibition of mycobacterial GlmU enzyme – biochemical, glucosamine-1-phosphate acetyltransferase (AID 1376);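 note: 0% = complete reaction with vehicle and 100% = reaction without substrate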
Conditions: M. tuberculosis GlmU acetyltransferase enzyme assay; active compounds read high;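 tested at 30 µM in the primary screen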

Bifunctional protein GlmU (Mycobacterium tuberculosis (strain ATCC 25618 / H37Rv)), sequence (P9WMN3 whole entry, looked up): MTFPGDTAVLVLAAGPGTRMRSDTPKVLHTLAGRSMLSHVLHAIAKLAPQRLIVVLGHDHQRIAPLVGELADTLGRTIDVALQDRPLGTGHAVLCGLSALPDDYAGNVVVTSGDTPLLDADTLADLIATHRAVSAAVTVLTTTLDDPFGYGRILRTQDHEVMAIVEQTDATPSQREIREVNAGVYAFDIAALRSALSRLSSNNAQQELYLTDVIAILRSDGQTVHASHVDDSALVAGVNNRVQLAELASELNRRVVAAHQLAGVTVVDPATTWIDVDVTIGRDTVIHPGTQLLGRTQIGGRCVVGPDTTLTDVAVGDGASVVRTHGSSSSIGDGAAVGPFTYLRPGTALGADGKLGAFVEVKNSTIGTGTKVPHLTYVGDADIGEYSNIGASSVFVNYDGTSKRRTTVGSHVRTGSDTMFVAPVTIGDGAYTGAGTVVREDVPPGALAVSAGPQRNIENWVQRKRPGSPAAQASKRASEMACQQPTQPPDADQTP

SMILES	inhibition
COc1ccc(C(=O)Cn2c(=N)n(C)c3ccccc32)cc1	-4.4%
CC(Cc1ccsc1)NC(=O)CCc1nnc(COc2ccccc2)o1 (stereo unspecified)	-0.64%
CCOC(=O)C1=C(C)N(c2ccccc2)C(=O)C1	3.44%
Cc1ccc2nc(-c3ccc(NC(=O)CSCC(=O)O)cc3)sc2c1	4.5%
CCc1nc(-c2ccccc2)c2ccccn12	0.63%
COc1cc(/C=C2\CC/C(=C\c3cc(OC)c(O)c(OC)c3)C2=O)cc(OC)c1O	14.3% (active)
O=C(Nc1ccc(-c2nc3ccccc3[nH]2)cc1)c1ccc(N2C(=O)CCC2=O)cc1	-0.75%
OCCN1CCN(CC(O)C(F)(F)F)CC1 (stereo unspecified)	0.82%
CCN(C(=O)c1nn(-c2ccc(OC)cc2)c(=O)c2c1c1ccccc1n2C)c1ccc(OC)cc1	-3.7%
Cc1ccc(-n2nc3c(c2NC(=O)c2cccs2)CSC3)cc1	19.6% (active)
Cc1nccn1CCCN1C(=O)OC2(CCCCC2)C1(C)O (stereo unspecified)	-0.12%
Nc1nonc1C(=O)N/N=C/c1ccc(-c2ccc(Cl)c(C(=O)O)c2)o1	5.31%
Cn1c(=O)c2c(SCC(=O)NCCc3ccccc3)nc(C3CC3)nc2n(C)c1=O	1.2%
CC1(c2nnc(Cc3ccccc3)o2)CC(c2ccc([N+](=O)[O-])cc2)=NO1 (stereo unspecified)	-2.83%
CC(C)(C)OC(=O)N/N=C\c1ccc[nH]1	-8.2%
O=C(NCCc1c[nH]c2ccccc12)C(F)(F)F	-4.42%
COC(=O)Cc1ccc(NC(=S)NCCSc2ccc(Cl)cc2)cc1	3.25%
O=C(Nc1ccncc1)C1CCCN(S(=O)(=O)c2cccc3cccnc23)C1 (stereo unspecified)	-3.59%
C#CC[N+](C)(C)CCCCCCCCCC	-5.84%
CC(C)CNC(=O)C1Nc2ccccc2C2C=CCC12 (stereo unspecified)	0.47%
Cn1c(-c2ccc(Br)cc2)cnc1NCc1cccnc1	-2.36%
O=C(O)c1cccc2c1NC(C(=O)O)C1CC(Sc3ccccc3[N+](=O)[O-])C(Cl)C21 (stereo unspecified)	30.8% (active)
Cc1noc(C)c1C(=O)N1CCCc2ccccc21	-6.07%
COc1ccc(OCc2n[nH]c(=S)o2)cc1	2.56%
CC12CCC(c3nnc(SCc4ccc(Cl)cc4)nc31)C2(C)C (stereo unspecified)	7.21%
COc1ccc2c(c1)CCc1c(C(=O)N3CCCCCC3)noc1-2	0.33%
